The supplement of paper PMC6555819

Assays:
Assay in all cases: PBM binding z-score (relative to random genomic background probes); higher = stronger binding; sequences stand for … in GC…GCGATTGACAGCGTAGAATGAAGG
[1] = tested on: FXR:RXRa (NR concentration 270 nM, RXRa partner concentration 90 nM)
Method in brief: (§1)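 Antibodies against each partner of ligand-free nuclear receptor dimers (one per run) detected binding on custom Agilent 4×180K protein-binding microarrays after 1 h incubation. The double-stranded probes had 34-nt variable regions carrying direct-repeat seeds, single-nucleotide variants, half-site ablations and random human genomic background sequences. Binding z-scores, from regression-normalized fluorescence, use the random background probes as reference.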

[2] = tested on: LXRa:RXRa (NR concentration 270 nM, RXRa partner concentration 90 nM)
Method in brief: as §1

[3] = tested on: LXRa homodimer (NR concentration 270 nM)
Method in brief: as §1

[4] = tested on: LXRb:RXRa (NR concentration 270 nM, RXRa partner concentration 90 nM)
Method in brief: as §1

[5] = tested on: LXRb homodimer (NR concentration 270 nM)
Method in brief: as §1

[6] = tested on: PPARa:RXRa (NR concentration 270 nM, RXRa partner concentration 90 nM)
Method in brief: as §1

[7] = tested on: PPARg:RXRa (NR concentration 180 nM, RXRa partner concentration 90 nM)
Method in brief: as §1

[8] = tested on: PPARg:RXRa 270nM:90nM, anti-RXR (NR concentration 270 nM, RXRa partner concentration 90 nM)
Method in brief: as §1

[9] = tested on: PPARg:RXRa 30nM:10nM, anti-RXR (NR concentration 30 nM, RXRa partner concentration 10 nM)
Method in brief: as §1

[10] = tested on: PPARg:RXRa 90nM:30nM, anti-RXR (NR concentration 90 nM, RXRa partner concentration 30 nM)
Method in brief: as §1

[11] = tested on: PPARg:RXRa DBDmut IVT, anti-RXR (DBD mutation: RXRa K156A/R161A, NR concentration 270 nM, RXRa partner concentration 90 nM)
Method in brief: as §1

[12] = tested on: PPARg:RXRa IVT, anti-PPARg (NR concentration 270 nM, RXRa partner concentration 90 nM)
Method in brief: as §1

[13] = tested on: PPARg DBDmut:RXRa IVT, anti-PPARg (DBD mutation: PPARg1 K132A/R137A, NR concentration 270 nM, RXRa partner concentration 90 nM)
Method in brief: as §1

[14] = tested on: PPARg DBDmut IVT, anti-PPARg (DBD mutation: PPARg1 K132A/R137A, NR concentration 270 nM)
Method in brief: as §1

[15] = tested on: PPARg homodimer (NR concentration 180 nM)
Method in brief: as §1

[16] = tested on: PXR:RXRa (NR concentration 270 nM, RXRa partner concentration 90 nM)
Method in brief: as §1

[17] = tested on: PXR homodimer (NR concentration 270 nM)
Method in brief: as §1

[18] = tested on: RARa:RXR (NR concentration 270 nM, RXRa partner concentration 90 nM)
Method in brief: as §1

[19] = tested on: RARa homodimer (NR concentration 270 nM)
Method in brief: as §1

[20] = tested on: RARb:RXRa (NR concentration 270 nM, RXRa partner concentration 90 nM)
Method in brief: as §1

Sequence | PBM binding z-score [1] | PBM binding z-score [2] | PBM binding z-score [3] | PBM binding z-score [4] | PBM binding z-score [5] | PBM binding z-score [6] | PBM binding z-score [7] | PBM binding z-score [8] | PBM binding z-score [9] | PBM binding z-score [10] | PBM binding z-score [11] | PBM binding z-score [12] | PBM binding z-score [13] | PBM binding z-score [14] | PBM binding z-score [15] | PBM binding z-score [16] | PBM binding z-score [17] | PBM binding z-score [18] | PBM binding z-score [19] | PBM binding z-score [20]
TCATATAGGTAAAAGGTGAATGTCGGTGTGGTAA | 1.81 | 1.79 | 0.481 | 1.93 | 0.156 | 5.2 | 8.83 | 8.55 | 8.35 | 9.06 | 5.52 | 5.08 | 1.42 | 1.7 | 1.98 | 1.71 | 0.679 | 2.97 | 1.84 | 1.86
CCTCGGAGGACAACAGGAGGTAAGAGCTGCCAGA | 0.127 | -0.463 | -0.208 | -0.701 | -0.983 | -0.345 | 0.154 | -0.624 | -0.764 | -0.831 | -0.141 | -0.621 | -1.15 | -1.44 | 0.0253 | -0.402 | -0.651 | -0.0361 | 0.0272 | 0.846
TAGCCTAGGTCATGCGGGCCAGTATCGTGTCGGC | 3.99 | 3.03 | 0.667 | 1.41 | -0.226 | 3.06 | 1.67 | 2.29 | 0.00483 | 1.36 | 1.85 | 2.82 | -0.0878 | -0.59 | 0.211 | 1.41 | -0.532 | 2 | -0.99 | 3.49
AATATAGGGTCATCGTAGGCCAGAGTACGCACAG | 7.57 | 6.66 | 2.71 | 5 | 1.56 | 6.26 | 7.29 | 6.57 | 3.61 | 5.37 | 4.87 | 5.42 | 1.96 | 1.99 | 2.4 | 4.98 | 0.973 | 5.35 | 1.7 | 4.58
GCGACTGGGGCAAAGCAGGTTACCACAAGGTTGG | 0.61 | -0.0445 | -0.447 | 0.204 | -1.07 | 1.14 | 1.35 | 1.34 | -0.386 | 0.797 | 4.37 | 3.9 | -0.49 | -1.47 | 0.0526 | 0.473 | -0.466 | 0.796 | -0.331 | 0.888
GGAACGAGGGCAAGTTAATAGCAGAGTTTGATGG | 0.629 | 0.178 | -0.0244 | 0.334 | -0.49 | 1.53 | 1.14 | 0.86 | 0.37 | 0.378 | 3.46 | 2.52 | 0.284 | -0.167 | 0.47 | 0.548 | 0.977 | 0.427 | -0.189 | 2.26
GCTAGCAGGCCATTTGGGACACTCAATGACGGGC | -0.491 | -0.668 | -0.545 | -1.16 | -1.04 | -0.523 | 0.681 | -0.463 | -0.719 | -0.835 | 0.822 | 0.411 | -0.432 | -0.76 | -1.04 | -0.714 | -0.736 | -0.559 | -0.547 | -0.00778
TCTTGTAGATCAAAGGATAAGAAAGCCGAAGCCT | 0.762 | 0.274 | -0.116 | -0.287 | -0.528 | 0.671 | 1.13 | 3.36 | 3.43 | 3.38 | 1.75 | 0.245 | 0.639 | -0.158 | 0.25 | -0.0029 | -0.483 | -0.193 | 0.315 | -0.125
TCGAGTAGGTTACCACTGGGGCATTCAGCTTTCT | -0.222 | 0.889 | -0.872 | 0.314 | -0.76 | 1.04 | 0.354 | 1.12 | 0.971 | 0.965 | 3.33 | 3.37 | 0.26 | 0.143 | -0.498 | -0.159 | -1.14 | 0.0985 | -0.786 | 0.833
TTACCAAGGTGAGCTGAGCTCGTTGATCCAACTC | -0.195 | -0.544 | -0.993 | -0.67 | -1.3 | 0.11 | -0.393 | -0.0625 | -0.293 | -0.268 | 0.946 | 1.2 | 0.0399 | 0.147 | -0.967 | -0.427 | -0.854 | 0.0745 | -1.22 | 0.907
CCAGACGGGTGAAAGGTAACTCAGTCTGGTACGC | 0.176 | 0.178 | -0.5 | 0.239 | -0.986 | 2.87 | 4.88 | 5.6 | 3.4 | 5.98 | 0.482 | 2.35 | -1 | -1.51 | 0.107 | 0.559 | -0.486 | 1.55 | -0.431 | 0.652
CTCGCAAGGTCGTGCTCAGGTGAGTATACCAAAC | 2.12 | 1.71 | -0.122 | 1.37 | -0.498 | 2.81 | 0.423 | 1.04 | -0.426 | 0.224 | 0.0828 | 0.996 | -0.606 | -0.427 | 0.113 | 1.76 | -0.272 | 2.37 | -0.702 | 2.47
GCGACTGGGGCATCAGCAGGTTACCATTACTTAA | -0.552 | -0.326 | -0.0382 | 0.719 | -1.11 | 0.893 | 0.716 | 0.73 | -0.277 | 0.0982 | 3.98 | 3.38 | -0.628 | -0.712 | 0.00295 | -0.132 | -0.395 | 0.221 | -0.0866 | 0.832
CTCGAAAGGTCGGTAGAGGTGAGTATACGGATAA | 2.48 | 2.01 | 0.0371 | 1.32 | -0.315 | 2.86 | 1.02 | 1.75 | 0.538 | 0.994 | -0.427 | 1.32 | -0.234 | 0.272 | 1.1 | 2.69 | 0.0204 | 2.63 | 0.416 | 3.13
